# Compound activity deposited in PubChem by National Center for Advancing Translational Sciences (NCATS).
# PNC assembly inh: perinucleolar compartment assembly inhibition | activity change (PNC), negative = inhibition, % at 10 µM | AID 2417 | 3.1% of 140,000 active | PC3M PTB-GFP, PNC prevalence imaging, 16 h; hits give low values;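 active = readout at or below -70, meaning at least 70% loss of cells showing the perinucleolar compartment, a nuclear body marking cancer cells; inconclusive = readout between -30 and a set limit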;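 also: plate controls were DMSO wells for no effect and camptothecin positive control wells for full effect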
#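 Read-out is percentage of cells bearing a perinucleolar compartment, from automated 20x imaging of fixed, Hoechst-stained PC3M PTB-GFP cells. Cells were seeded 4 h, then exposed 16 h to compound (23 nl of library stock) in duplicate plates.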
# GoLoco inh red: blocks human Gai1 binding to RGS12 GoLoco peptide, red readout; P63096; Potency, µM (series often up to 61.6 µM), without a hit: at the top dose activity, negative = inhibition, usual class: inhibitors; Gai1:RGS12 GoLoco peptide FP, rhodamine, 10 min; 0.44% of 230,000 active; active = well fitted inhibition curve with a large enough effect, not every such curve was filed as active; inactive = no such curve, though single readings can be large or run the other way; also: potency is read from the fitted curve at half-maximal effect; % is scaled to controls: 0 for no effect and ±100 for the full control effect; nearly all actives have a fitted effect of over 30% in size
# Target sequence (P63096 whole entry, looked up): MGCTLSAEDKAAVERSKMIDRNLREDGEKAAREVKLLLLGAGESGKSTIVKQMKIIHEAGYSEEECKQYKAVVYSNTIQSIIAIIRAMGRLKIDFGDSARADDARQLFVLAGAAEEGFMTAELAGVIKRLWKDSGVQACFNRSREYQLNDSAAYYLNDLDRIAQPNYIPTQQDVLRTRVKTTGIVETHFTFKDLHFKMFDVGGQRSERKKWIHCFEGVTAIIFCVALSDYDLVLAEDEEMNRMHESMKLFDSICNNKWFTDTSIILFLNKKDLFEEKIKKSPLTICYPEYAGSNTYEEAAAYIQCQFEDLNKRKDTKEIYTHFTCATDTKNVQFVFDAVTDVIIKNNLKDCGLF
# HPGD inh: HPGD (human) dehydrogenase inhibition. 4.3% of 150,000 active. Potency, µM, without a hit: at the top dose activity change, negative = inhibition, hits mostly inhibitors. purified HPGD, NADH fluorescence kinetic, PGE2 substrate. P15428; active = well fitted inhibition curve with a large enough effect, not every such curve was filed as active; inconclusive = small, poorly fitted or top-dose-only effect, or another doubt; inactive = no such curve, though single readings can be large or run the other way; also: potency is read from the fitted curve at half-maximal effect; % is scaled to controls: 0 for no effect and ±100 for the full control effect
# Target sequence (P15428 whole entry, looked up): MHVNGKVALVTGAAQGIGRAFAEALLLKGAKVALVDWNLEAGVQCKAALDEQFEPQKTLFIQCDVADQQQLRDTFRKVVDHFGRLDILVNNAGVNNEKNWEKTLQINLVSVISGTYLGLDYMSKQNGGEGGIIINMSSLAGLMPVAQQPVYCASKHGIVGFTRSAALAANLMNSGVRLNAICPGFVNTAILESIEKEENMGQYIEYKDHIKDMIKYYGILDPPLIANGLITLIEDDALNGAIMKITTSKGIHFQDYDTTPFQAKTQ
#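 20 nM HPGD preincubated 15 min at room temperature with compound in 50 mM Tris-HCl pH 8, 0.01% Tween 20. Started with 1 mM NAD+ and 30 uM prostaglandin E2; NADH fluorescence (360/450 nm) read 5 times over 30-s intervals, last minus first.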
# ALDH1A1 inh: ALDH1A1 (human) enzyme inhibition. P00352. Purified ALDH1A1, NADH fluorescence, propionaldehyde substrate. Potency, µM (series often up to 75.3 µM), inactives show at the top dose activity, negative = inhibition, hits mostly inhibitors. 7.3% of 220,000 active; active = well fitted inhibition curve with a large enough effect, not every such curve was filed as active; inconclusive = small, poorly fitted or top-dose-only effect, or another doubt; inactive = no such curve, though single readings can be large or run the other way;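 also: potency is read from the fitted curve at half-maximal effect; plate controls were no enzyme wells and a reference inhibitor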
# HTT aggregate: reduces HttQ103-GFP aggregates in PC12 cells; PC12 HttQ103-GFP aggregates, Acumen cytometry, 40 h; Potency, µM (series often up to 46.1 µM), without a hit: at the highest dose activity change, negative = inhibition, usual class: inhibitors; 1.1% of 220,000 active; also: potency is read from the fitted curve at half-maximal effect; % is scaled to controls: 0 for no effect and ±100 for the full control effect; nearly all actives have a fitted effect of over 60% in size
#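 Steps: seed 1500 PC12 HTTQ103-GFP cells/well; add tebufenozide, 100 nM final; add compound titration; add ATPLite reagent; quantify GFP aggregates by laser scanning cytometry.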
# HTT ATP protect: cytoprotection in Huntington HTT-Q103 PC12 cell model; PC12 HTT-Q103 induced, cytoprotection, ATP luminescence, 40 h; Potency, µM (top dose mostly 56.4 µM), inactives show cytoprotection (ATP increase), most hits filed as activators; 0.14% of 230,000 active; AID 1471; also: potency is read from the fitted curve at half-maximal effect; % of control where 0% means no effect; nearly all actives have a fitted effect of over 45% in size
#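 PC12 cells stably carrying ecdysone-inducible Htt exon 1 (Q103)–GFP were induced with 100 nM tebufenozide (final) alongside library compounds in a dose series. Cytoprotection was scored as retained ATP by ATPlite luminescence.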
# * hit, by the source's call; ? = inconclusive; / = no result given; [ ] = dose if it differs, or a comment. Rows were chosen to be rich in hits. Some 11% of all compounds tested hit in one or more screens of this group. Unless noted, calls follow the shape of the dose curve; as a rule, active = well fitted curve in the direction sought with a large enough effect; inconclusive = small, poorly fitted or top-dose-only effect, or another doubt; inactive = no such curve, though single readings can be large; an effect the other way counts as inactive or inconclusive.
SMILES,PNC assembly inh,GoLoco inh red,HPGD inh,ALDH1A1 inh,HTT aggregate,HTT ATP protect
O=C(NNC(=S)Nc1ccc(Cl)cc1Cl)c1ccncc1,-1,-7%,?,3.2µM*,11%,15%[10 µM]
Cc1ccc(-c2noc(C3CCN(S(=O)(=O)c4ccc5c(c4)OCCO5)CC3)n2)o1,-1,-4%,-3%,28µM*,?,-8%[10 µM]
c1ccc(-c2cc(-c3cc(-c4ccccn4)[nH]n3)n[nH]2)nc1,/,4%[14.2 µM],-2%,-2%[13.5 µM],/,3%[10 µM]
COc1cccc(-c2cncnc2NCc2ccc(OC)cc2OC)c1,/,-5%,-9%,?,/,1%
Cc1ccc(-n2[nH]c(C)c(C=Nc3ccc(S(=O)(=O)Nc4nc(C)cc(C)n4)cc3)c2=O)c(C)c1,?,-20%,22µM*,-18%,-16%,17%[10 µM]
COc1ccc(NC(=O)Cc2ccccc2)cn1,/,15%,/,-2%,-6%,-19%
CCCn1c(=N)n(CCOc2ccc(OC)cc2)c2ccccc21,4,-7%,-1%,4%,-2%,2%
CCN(CC)C(=O)CN(C#N)c1nc(C)cc(C)n1,-3,5%,-5%,7%,2%,-17%[10 µM]
Cc1cc(Cl)nc(NC(=O)CSc2ccc(Cl)cc2)n1,/,-2%[14.2 µM],0%,-5%[13.5 µM],/,5%[10 µM]
COc1cc(NS(=O)(=O)c2ccc(NC(=O)c3ccco3)cc2)nc(OC)n1,-82*,4%,-5%,2%,-4%,7%[10 µM]
CCCCn1nnnc1SCC(=O)Nc1sc2c(c1C#N)CCCC2,-2,2%,-14%,28µM*,?,-15%[10 µM]
O=S(=O)(Nc1cccc(-c2nc3cccnc3s2)c1)c1ccc2c(c1)OCCO2,-20,2%,-22%,?,?,21%
O=C(NCCc1c[nH]c2ccccc12)c1cncc(Br)c1,/,-10%,/,?,-22%,-23%
CC1=NC(=O)C(N=Nc2cccc(C(=O)O)c2)N1c1ccccc1 (stereo not given),19,20µM*,-5%,?,-3%,-61%
FC(F)(F)c1ccc(Oc2ccc3ccccc3c2Br)nc1,?,13%,-15%,9%,5%,1%[10 µM]
COc1cc(NS(=O)(=O)c2ccc(NC(=S)NC(=O)c3ccco3)cc2)nc(OC)n1,/,1%,/,/,-4%[9.22 µM],-2%[10 µM]
CCCNc1sc(S(=O)(=O)CCC)nc1S(=O)(=O)c1ccc(C)cc1,/,-3%,/,10µM*,4%,/
CCN(CC)C(=O)CC(c1ccc(F)cc1)c1ccco1 (stereo not given),?,-4%,20µM*,?,24%,-13%[0.074 µM]
CC#CCN1C(=O)N[C@@H](c2ccccc2)C(C(=O)OC)=C1C,/,8%[14.2 µM],0%,16%[13.5 µM],/,19%[10 µM]
CC(C)CC1(C)NC(=O)N(CC(=O)Nc2cccc(S(=O)(=O)N(C)c3ccccc3)c2)C1=O (stereo not given),/,-1%,/,12%,-15%,-9%
CCOc1ccc(NC(=O)C2CC(=O)OC2c2ccccc2)cc1 (stereo not given),/,6%,/,25µM*,20%[9.22 µM],-30%
O=C(Nc1ccc(NC(=O)C2CC2)nc1)c1cccs1,-107*,-11%,-8%,-4%,14%,0%
COC(=O)C/C=C\[C@@H](C)[C@@H](/C=N\OC[C@@H](O)COCc1ccco1)OC,/,/,/,2%[13.5 µM],/,15%[10 µM]
CC1CC(C)CN(C(=O)c2ccc(CNc3c(N4CCCC4)c(=O)c3=O)cc2)C1 (stereo not given),/,-2%,/,/,-29%[9.22 µM],-9%[10 µM]
COc1cccc(CNC(=O)CCC2CCCN(C(=O)c3cccc(Cl)c3)C2)c1 (stereo not given),/,2%,/,?,2%[9.22 µM],14%[10 µM]
SMILES,PNC assembly inh,GoLoco inh red,HPGD inh,ALDH1A1 inh,HTT aggregate,HTT ATP protect
CC1CCCN(C2=C(NS(=O)(=O)c3ccc(Cl)cc3)C(=O)c3ccccc3C2=O)C1 (stereo not given),?,-14%,-25%,13µM*,2%,-7%[10 µM]
CCCCCC/C=C1\CC(C(=O)OCC)Oc2ccccc21 (stereo not given) (tested in a mixture with another compound),/,-4%[88.7 µM],-12%,4%,/,-43%
CC(C)CCCC(C)C1CCC2C3CC=C4CC(O)CCC4(C)C3CCC12C (stereo not given),/,1%,0%,9%,/,19%[1.9 µM]
CC1=C(C)CC(c2ccccc2)C(C(=O)c2ccccc2O)C1 (stereo not given),/,/,/,-1%[13.5 µM],/,-15%[10 µM]
C[C@@]12C=CC(=O)C=C1CCC1C3CC(O)[C@@](O)(C(=O)CO)[C@]3(C)CC(O)[C@]12F (stereo not given in full),/,2%,-6%,5%,12%,-78%
CCc1nnc(NS(=O)(=O)c2ccc(NC(=S)NC(=O)c3ccc(OC)cc3)cc2)s1,-24,7%,?,18µM*,-4%,-14%[10 µM]
COc1ccc(-c2ccc(-c3noc(-c4ccco4)n3)c(OC)n2)cc1,33,33%,?,?,9%,14%[10 µM]
c1cncc(-c2nn3c(Cn4cnc5ccccc54)nnc3s2)c1,-28,0%,3.2µM*,1µM*,-17%,19%[10 µM]
O=C(c1ccco1)N1CCN(C(=O)c2ccccc2Oc2ccccc2)CC1,-112*,-1%,-1%,-4%,2%,-2%
CCOC(CN1CCN(CC(C)C(=O)c2ccccc2)CC1)c1ccccc1 (stereo not given),/,/,/,/,-13%,0%
Cc1nn(-c2cccc(Cl)c2)c2c1C(c1ccncc1)C(C#N)=C(N)O2 (stereo not given),59,-9%,-12%,10µM*,?,12%
CCOC(=O)c1sc(NC(=O)c2cc(-c3ccccc3C)nc3ccccc23)c(C#N)c1C,?,-5%,16µM*,8.9µM*,5.6µM*,34%
COc1ccc(CN2C(=O)/C(=C/c3ccncc3)SC2=S)cc1,?,18%,-20%,10µM*,?,-10%[10 µM]
CON1C(=O)C(=O)N(OC)C(C)(C)C1(C)C,?,3%,1%,20µM*,9%,3%[10 µM]
CN(Cc1ccco1)C(=O)C(Cc1ccccc1)NS(=O)(=O)c1ccc2c(c1)CCC(=O)N2 (stereo not given),-81*,-9%,-6%,25µM*,8%,-21%
CCCCc1nc2c(c3c1C[C@H](C)OC3)CN(S(=O)(=O)c1ccc(C)cc1)CC2,/,5%[14.2 µM],-4%,-8%[13.5 µM],/,3%[10 µM]
CC1(C)N=C(N)N=C(N)N1c1cccc(OCc2cccc(N)c2)c1,/,0%[14.2 µM],-2%,6%[13.5 µM],/,-6%[10 µM]
CN1c2ccsc2/C(=N/Nc2ccccc2)CS1(=O)=O,/,5%,/,13µM*,-4%,6%[10 µM]
COc1cccc(C2C(C#N)=C(N)Oc3c2oc(CO)cc3=O)c1 (stereo not given),271,8%,-16%,8%,26%,5%[10 µM]
COc1ccc(OC)c(-c2c3cc(O)c(=O)cc-3oc3cc(O)c(O)cc23)c1,-6,10µM*,14µM*,?,5µM*,/
O=C(NC(Cc1ccccc1)C(=O)O)/C(=C/c1ccc([N+](=O)[O-])cc1)NC(=O)c1ccccc1Br (stereo not given),/,1%,/,?,-27%,-4%
Cc1ccc(C2NC(=S)NC3=C2C(=O)CC(C)(C)C3)cc1 (stereo not given),?,-13%,-19%,0.79µM*,15%,-16%[10 µM]
O/N=C/c1ccc(-c2cc(Cl)ccc2Cl)o1,7,4%,4.5µM*,2%,?,27%[10 µM]
O=C1[C@@H]2C(c3cccnc3)=NO[C@@H]2C(=O)N1c1ccc2ccccc2c1,/,-45%,/,1.6µM*,0%[9.22 µM],8%[10 µM]
